In PubChem BioAssay (NCI):
Compounds without any hit were thinned out: in the full panel of roughly 83,000, 20% have a hit.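 48-hour exposure, single concentration, 96-well plates; percent growth endpoint where 0 means no net growth. Active: below 10.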 A number with no mark means an inactive call. Calls of active or inactive are those of the source.

tested on: SN12C renal; assay: NCI-60 one-dose screen, 48 h (100 = growth as untreated, 0 = no growth, -100 = all killed); conditions: 10 µM

SMILES	growth
Cc1ccc(/C=C/C(=O)C(=O)/C=C/c2ccc(C)cc2)cc1	105%
O=C(Nc1ccccc1)Nc1ncnc2c1ncn2-c1ccccc1	83.3%
CCn1c(SC/C(=N/O)c2ccccc2)nnc1-c1ccccc1	88.6%
Cc1cc(SCc2ccccc2)nc(N)n1	92.5%
COc1cc2cc(Oc3ccc(NC(=O)Nc4ccc(Cl)c(C(F)(F)F)c4)cc3)c(C)nc2cc1OC	13.2%
CCCCCCCCCCCCCCCCCC[n+]1ccc2c(C)c3c(c(C)c2c1)c1cc(O)ccc1n3CC	1.79% (active)
CN1CCc2c(sc3nc4n(-c5ccc(Cl)cc5)cnn4c(=O)c23)C1	98.9%
CN1CCc2c(sc3nc4n(-c5ccc(Cl)cc5)c(=O)[nH]n4c(=O)c23)C1	107%
C[n+]1c2ccccc2nc2ccccc21	-27.8% (active)

tested on: UO-31 renal; assay: as above; conditions: 10 µM

SMILES	growth
CC(=O)OC/C=C(/C)C[P+](c1ccccc1)(c1ccccc1)c1ccccc1	61.1%
CCOC(=O)c1cc(C(=O)c2cc(OC)cc(OC)c2)n2ncc3ccccc3c12	19%
C=CCN(CC=C)C(=O)[C@H](CC)[C@@H]1CC[C@@H](C)[C@@H]([C@H](C)[C@@H](O)[C@@H](C)C(=O)[C@H](CC)C2O[C@]3(C=CC(=O)[C@]4(CC[C@@](C)([C@H]5CC[C@](O)(CC)[C@H](C)O5)O4)O3)[C@H](C)C[C@@H]2C)O1 (stereo partly specified)	0.66% (active)
Cc1c2c(nn1C(=O)c1nn(-c3ccc(Cl)cc3)cc1O)-c1ccccc1CC2	10.3%
O=C(CCn1cnc2c(cc(-c3ccccc3)n2-c2ccccc2)c1=O)Nc1ccc(F)cc1	75%
COc1ccc(-c2onc(N)c2-c2cc(OC)c3c(c2)OCO3)cc1	55.2%
CCCN(CCC)C(=O)[C@H](CC)[C@@H]1CC[C@@H](C)[C@@H]([C@H](C)[C@@H](O)[C@@H](C)C(=O)[C@H](CC)C2O[C@]3(C=C[C@@H](O)[C@]4(CC[C@@](C)([C@H]5CC[C@](O)(CC)[C@H](C)O5)O4)O3)[C@H](C)C[C@@H]2C)O1 (stereo partly specified)	-16.8% (active)
CCOC(=O)c1cc(C(=O)c2cc(OC)c(OC)c(OC)c2)n2c1ccc1c3cccnc3ccc12	69%
COc1cc(NC(=O)Nc2cnc(Nc3ccc(N4CCOCC4)cc3)nc2Oc2cccc(OC)c2)cc(OC)c1	6.12% (active)
Fc1ccc2[nH]cc(-c3nc(-c4ccsc4)cs3)c2c1	74.4%
IC(I)I	97.2%
Cc1ccc(-n2c(C)nn3c(=O)c4c5c(sc4nc23)CN(C)CC5)cc1	83.2%
CN(C)c1ccc(/C=N/NC(=O)c2ccccc2Nc2cccc(C(F)(F)F)c2)cc1	77.2%
N#CC1=C(N)Oc2cc(N)ccc2C1c1cccnc1 (stereo unspecified)	84.8%
O=C(CCCCNC(=O)c1nc(-c2ccccc2)n(-c2ccccc2)n1)NO	86.4%
COc1ccc(-c2cc(-c3ccc(OC)c(OC)c3)nc(SCCCC(=O)NO)n2)cc1	-74.3% (active)
COc1cc(C2CC(c3ccccc3)=NN2C(C)=O)cc(OC)c1OC (stereo unspecified)	58.1%
O=C(/C=C/C=C/c1c(C2CC2)nc2ccccc2c1-c1ccc(F)cc1)c1cccs1	-43.8% (active)
CC(C)N(CCOc1ccc(-c2nc3sccn3c2-c2ccnc(S(C)(=O)=O)n2)cc1)C(C)C	70%
O=C(Nc1nc(-c2ccccc2)nc2c1sc(=S)n2-c1ccccc1)C(F)(F)F	81.2%
O=C(CSc1nnc(-c2ccc(Cl)cc2)o1)Nc1ccc(C(=O)/C=C/c2ccc(Cl)cc2)cc1	69.4%
C=CCn1c(SCC(=O)Nc2ccc(C(=O)/C=C/c3ccc(OC)cc3)cc2)nnc1-c1ccc(OC)c(OC)c1	65.8%
CN1CCN(CC(=O)Nc2cccc(-n3cc(-c4ccncc4)c(-c4ccc(Cl)c(O)c4)n3)c2)CC1	50.2%
CCc1ccc(C2=NN(c3ccc(S(C)(=O)=O)cc3)C(=O)CC2)cc1	33.3%
Cc1nn(-c2ccc(-c3ccc(OC(F)(F)F)cc3)cc2)c2nc(Cc3ccccc3)nc(N)c12	28.3%
Cn1c2ccccc2c2c3[nH][nH]c(=O)c3c3c4ccccc4[nH]c3c21	-26.9% (active)
CC[C@H]1OC(=O)[C@H](C)[C@@H](O[C@H]2C[C@@](C)(OC)[C@@H](O)[C@H](C)O2)[C@H](C)[C@@H](O[C@@H]2O[C@H](C)C[C@H](N(C)C)[C@H]2O)[C@](C)(OC)C/C(C)=C2/O[C@@]1(C)C=C2C	50.5%
